Pf growth 48h: P. falciparum growth inhibition at 48 hours (one generation); P. falciparum luciferase growth in erythrocytes, 48 h; Potency, µM (doses to about 28.7 µM), inactives show at the top dose activity change, negative = inhibition, hits mostly inhibitors; actives 5.9% (n = 310,000); AID 504832; further: potency means the concentration at half of the fitted maximal effect; on the % scale 0 is the no-effect control and ±100 the full control effect
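Firefly luciferase activity from engineered P. falciparum reports growth; inhibitors lower the luminescent signal. Cultures contained 2% hematocrit erythrocytes at 0.1% final parasitemia.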
Cycloheximide cs: affects cycloheximide protein synthesis inhibition readout, counter-screen; cell reporter, cycloheximide protein synthesis inhibition counterscreen; max response, %; actives 12% (n = 300,000); AID 2314; in the data active means max response mostly above about 13%, no sharp cut-off; inactive means mostly below about 14%; further: read at 38.3 µM for the half of the compounds with a filed dose; 0% is about no effect
SARS PLP yeast: blocks SARS-CoV papain-like protease in a yeast assay | S. cerevisiae expressing SARS-CoV PLpro, growth rescue | Potency, µM (titrated, usually from 32.9 µM), without a hit: top-dose activity, positive = growth rescue, usual class: activators | actives 0.19% (n = 330,000) | AID 485353; calls by dose curve; further: potency means the concentration at half of the fitted maximal effect; 0% is about no effect; nearly all actives have a fitted effect of over 55% in size
AMA1 RON2 block: disrupts binding of P. falciparum AMA1 to RON2; AlphaScreen AMA1-biotinylated RON2 peptide binding; Potency, µM (doses to about 58.2 µM), inactives show top-dose activity change, negative = inhibition, actives largely listed as inhibitors; actives 0.2% (n = 360,000); AID 720542;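 further: potency means the concentration at half of the fitted maximal effect; 0% = vehicle wells and -100% = peptide control; nearly all actives have a fitted effect of over 45% in size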
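AMA1 (3D7) with his tag at 25 nM final met compounds first, then biotinylated RON2 peptide at 25 nM; detection used donor plus acceptor beads, 10 µg/mL apiece, read by AlphaScreen after 30 min at room temperature.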
Shiga toxin inh: inhibitors of Shiga toxin in Vero cells; actives 9.2% (n = 290,000); inhibition, % at 38.7 µM; Vero cells, Shiga toxin protein synthesis inhibition reporter; in the data active means inhibition mostly above about 28%, no sharp cut-off; inactive means mostly below about 43%; further: 0% is about no effect
Pf growth 96h: P. falciparum growth inhibition at 96 hours | AID 504834 | Potency, µM (doses to about 28.7 µM), for inactives: top-dose activity change, negative = inhibition, usual class: inhibitors | actives 6.9% (n = 320,000) | P. falciparum luciferase reporter growth, 96 h; further: potency means the concentration at half of the fitted maximal effect; on the % scale 0 is the no-effect control and ±100 the full control effect
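P. falciparum expressing integrated firefly luciferase grown in erythrocytes (2% hematocrit, 0.05% parasitemia final) with compounds for 96 hours at 37 C, 5% CO2. Growth inhibition read as loss of luminescence after adding luciferase detection reagent.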
* marks the source's active call; other numbers are inactive results; ? = inconclusive; . = not tested or not shown; + = active, no number; [ ] = dose if it differs, or a comment. Compounds with a hit are over-represented: about 19% of the library has one in this group of screens. Unless noted, the call rests on the fitted dose curve; in most records, active means well fitted curve in the direction sought with a large enough effect; inconclusive means small, poorly fitted or top-dose-only effect, or another doubt; inactive means no such curve, though single readings can be large; an effect the other way counts as inactive or inconclusive.

SMILES | Pf growth 48h | Cycloheximide cs | SARS PLP yeast | AMA1 RON2 block | Shiga toxin inh | Pf growth 96h
Cc1cc(C)c[n+](CC(=O)c2ccc(C)c([N+](=O)[O-])c2)c1 | 23.5% | 0.3 | 3.1% | 0.0% | 8.3 | ?
Cc1ccn2cc(-c3ccc(NC(=O)c4ccco4)cc3)nc2c1 | ? | 42.7* | 1.2% | 18.3% | + | -76.6%
O=C(c1ccc(CN2CCc3ccccc3C2)cc1)N1CCN(c2ccccc2)CC1 | 23.4% | -4.1 | -10.6% | 9.9% | 6.2 | 12.8%
CCc1ccc(C(=O)Nc2cccc(-c3nn[nH]n3)c2)s1 | ? | 4.0 | 1.8% | -6.0% | 11.4 | 45.3%
CCC1CCCCN1C(=O)C(=O)c1cn(CC(=O)N(CC)CC)c2ccccc12 (stereo not given) | -16.6% | 9.2 | 18.1% | 9.0% | -9.0 | 10.4µM*
CC(C)c1ccc(Nc2nc(Cl)nc(Cl)n2)cc1 | 70.7% | -0.8 | . | -16.0% | . | -93.8%
O=CN(CCNc1ccccc1)c1ccccc1 | . | . | . | -2.1% | . | .
O=C(O)c1cc(N/N=C/c2cccnc2)ccc1Cl | 158.7% | 62.9* | 0.1% | 6.8% | 133.2* | 305.1%
C=CCN1C(=O)/C(=C\c2ccc(Cl)cc2)N=C1SCC(=O)NC1CCCCC1 | . | -6.3 | -10.3% | 4.3% | -10.4 | 34.7%
COc1c(C)cccc1C(=O)NCc1ccc2c(c1)OCO2 | -7.5%[0.00184 µM] | 1.4 | 1.8% | -5.1% | -0.5 | ?
COc1ccc(NS(=O)(=O)c2cc(NC(=O)c3ccc(C)s3)ccc2N2CCOCC2)cc1 | ? | 5.3 | -1.1% | -5.4% | 1.9 | 13.1µM*
C#CCOCCOCCOCCNc1nc(N2CCN(C(=O)CCCCCCCCCCNC(=O)Cn3cc(CCCCCN)nn3)CC2)nc(N2CCN(C(=O)CCCCCCCCCCNC(=O)[C@H](CO)n3cc(CCCCCN)nn3)CC2)n1 | 1.04µM* | . | -26.4% | ? | . | 2.94µM*
Cc1cc(C(=O)COC(=O)c2ccc(O)cc2O)c(C)n1-c1ccccc1 | 123.8% | . | 0.8% | 9.4%[11.6 µM] | . | 289.9%
CC1(C)Cc2c(sc(NC(=S)NC(=O)c3ccccc3)c2C(=O)O)CO1 | 2.7% | 1.6 | -1.8% | 38.4% | 3.4 | 10.2%
O=C(c1ccc(OC2CCN(Cc3ccc(F)cc3)CC2)cc1)N1CCCC1 | ? | -1.5 | 2.9% | 15.5% | -6.3 | ?
COc1ccccc1CNC(=O)CCCc1nnc2n(C)c(=O)c3sccc3n12 | 14.2% | -4.1 | 1.9% | 6.9% | -8.4 | -17.0%
COc1cccc(C(=O)Nc2nc3c(c(=O)[nH]2)CCCC3)c1 | . | 19.8* | -10.3% | 9.0% | 17.6 | -1.1%
Cc1ccc(OC(=O)COc2ccccc2)c(-n2nc3ccccc3n2)c1 | . | 41.1* | 7.3% | 8.5% | 94.3* | 211.5%
O=C1NC(=O)/C(=C\c2ccc(O)cc2O)S1 | 10.3% | -3.2 | -1.5% | ? | 12.4 | 63.3%[5.75 µM]
O=C(CCCn1c(=O)[nH]c2cc(Cl)ccc2c1=O)NCCCN1CCN(c2ccc(F)cc2)CC1 | ? | 4.7 | -1.1% | -5.3% | -8.7 | 12.7%
COc1ccc(/C=C2\N=C(c3ccc(C)cc3)OC2=O)cc1 | 28.6% | 1.1 | -2.2% | 13.7% | . | 322.0%
COc1ccccc1-c1cc(C(=O)NC2CCN(C)CC2)c2ccc(Cl)c(C)c2n1 | 9.28µM* | -3.5 | -10.1% | -11.1% | 12.7 | ?
CCc1c(C)sc(NC(=O)CC#N)c1C#N | -2.2% | 3.8 | 0.4% | 21.8% | -13.0 | 0.828µM*
O=C(COC(=O)c1ccc(Cl)cc1O)NC(=O)C1CCCCC1 | 0.0% | -1.1 | 3.1% | 11.2% | -18.9 | 36.0%
CCOC(=O)c1sc(NC(=O)c2ccc(CC)s2)nc1C | 80.3% | 40.0* | -0.2% | 14.4% | 105.4* | .
SMILES | Pf growth 48h | Cycloheximide cs | SARS PLP yeast | AMA1 RON2 block | Shiga toxin inh | Pf growth 96h
O=C(Cc1ccccc1)Nc1ccc(Br)c(Cl)c1 | 47.6% | 20.6* | -1.5% | 14.9% | 25.4* | 153.8%
COc1cc(O)oc1C=Nc1ccc(C(F)(F)F)cc1 | 23.0% | 42.0* | -4.7% | 8.4% | 33.9* | 105.0%
CC(CC(=O)Nc1ccc(-c2ccno2)cc1)n1cccn1 (stereo not given) | -20.3% | -2.6 | -5.8% | 4.1% | 21.6 | -22.0%
COC(=O)[C@@]1(Cc2ccc(OC)cc2)[C@H]2c3cc(C(=O)N(C)C)n(CCSCCO)c3C[C@H]2CN1C(=O)c1ccccc1 | 2.33µM* | -5.5 | -12.8% | 9.0% | -7.4 | 5.22µM*
Cc1cc(C(=O)CN2CC(C)OC(C)C2)c(C)n1-c1ccccc1 (stereo not given) | -18.1% | 12.6* | 0.1% | -9.8% | 50.5* | -7.9%
O=C(Nc1nc(-c2ccc(F)cc2)cs1)c1cccnc1 | -14.7% | 12.7 | -0.2% | -14.9% | 15.0 | -5.9%
CNS(=O)(=O)c1ccc(NC(=O)Nc2cccc(F)c2)cc1 | 7.3% | 32.0* | -0.1% | 5.8% | 85.5* | 1.1%
O=C(COc1cccnc1[N+](=O)[O-])Nc1ccc(Cl)c(S(=O)(=O)N2CCOCC2)c1 | ? | -1.0 | 1.0% | 34.3% | -10.4 | ?
O=C(N/N=C/c1ccc(Br)o1)c1ccc2c(c1)OCCO2 | 56.8% | 57.4* | -37.8% | 12.5% | 100.8* | 8.2%
Cc1cc(C)cc(NS(=O)(=O)c2ccc3oc(=O)ccc3c2)c1 | . | -1.0 | 3.7% | -19.5% | -18.3 | ?
Cc1ccc(C)n1-c1ccccc1N | 200.0% | 23.9* | -12.2% | . | 11.7 | -16.5%
Cc1ccc(-n2c(C)cc(/C=N/NC(=O)c3ccncc3)c2C)cc1C | 10.4µM* | 4.5 | -1.7% | 13.5% | 40.9 | -1.6%
NC(=O)c1ccccc1NC(=O)/C=C/C(=O)O | . | 35.0* | 1.5% | -11.0% | 53.0* | -37.8%
CN(C)S(=O)(=O)c1ccc(/C(O)=C2/C(=O)C(=O)N(CCCN3CCOCC3)C2c2ccncc2)cc1 (stereo not given) | . | . | . | -19.1% | . | .
O=C1CC(c2ccc(O)cc2)Oc2cc(O)ccc21 (stereo not given) | . | . | . | -3.8% | . | .
Cc1cccc(-n2ncc3c(NCCN4CCOCC4)ncnc32)c1 | 0.0% | 1.8 | 0.3% | 1.5% | -5.0 | -18.3%
O=C(Nn1cnnc1)c1cc(Cl)cc(Cl)c1 | -7.3% | -2.6 | 0.3% | -9.4% | -5.1 | -6.3%
Cc1cccc(N2CCN(C(=O)CCC(=O)N3CCOc4ccc(Cl)cc43)CC2C)c1 (stereo not given) | -6.2% | -2.0 | -5.9% | -29.0% | 0.8 | 9.28µM*
Cc1cc(C)cc(C(=O)NC(CC(N)=O)c2ccc(N3CCN(C)CC3)c([N+](=O)[O-])c2)c1 (stereo not given) | 9.5% | 1.7 | -3.4% | -8.4% | -5.6 | 55.3%
C[C@@H]1CN([C@@H](C)CO)C(=O)CCCn2nncc2CO[C@H]1CN(C)S(=O)(=O)c1ccccc1F | . | . | . | 12.6% | . | .
CCn1cnc2sc(C(=O)Oc3cccc(C)c3)c(C)c2c1=O | 145.6% | 28.7* | -9.1% | -0.2% | 78.8* | ?
Cn1c(Cn2c(=O)sc3ccccc32)nnc1SCC(=O)N1CCc2ccccc21 | 5.3% | -2.6 | 7.0% | -4.1% | -3.0 | 5.22µM*
CCN(CC)c1nc(Nc2ccc(Cl)cc2)nc(OCC#N)n1 | -18.4% | 7.7 | 3.0% | 0.3% | 2.7 | .

Assay outcomes deposited in PubChem by National Center for Advancing Translational Sciences (NCATS).
